# Laboratory results taken from PubChem BioAssay.
# Records with an inconclusive call do not appear. The source made the active and inactive calls. Cut-off read from the data, not from the text of the source, unless noted: active = fluorescence slope change above about 50%; inconclusive = mostly about 31% to 49%; inactive = weaker than that.
# Experiments:
# [1] = molecular target: ATP-dependent translocase ABCB1 (Homo sapiens) (UniProt P08183); test: P-glycoprotein substrate transport blockade – cell-based (AID 377); conditions: MDR1-expressing cells, fluorescent substrate accumulation slope; stronger effect = higher value; concentration not given here
# [2] = compounds altering viability of human ES cells (AID 493140; call rule not given here;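 note: cells exposed to compounds for four days before counting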); conditions: human embryonic stem cell survival screen; stronger effect = higher value
# [3] = P. berghei load reduction in hepatocytes – cell-based, HepG2, luciferase luminescence, HepG2 viability, primary screen (AID 624349; in the data active = parasite load remaining mostly below about 12%, no sharp cut-off; inactive = mostly above about 10%;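 note: 100% = mean of DMSO negative control wells on the same plate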); conditions: P. berghei liver stage in HepG2, luciferase luminescence, concentration not given here; parasite load remaining: stronger effect = lower value; viability: measured here: HepG2 viability without parasites
# ATP-dependent translocase ABCB1 (Homo sapiens), sequence (P08183 whole entry, looked up): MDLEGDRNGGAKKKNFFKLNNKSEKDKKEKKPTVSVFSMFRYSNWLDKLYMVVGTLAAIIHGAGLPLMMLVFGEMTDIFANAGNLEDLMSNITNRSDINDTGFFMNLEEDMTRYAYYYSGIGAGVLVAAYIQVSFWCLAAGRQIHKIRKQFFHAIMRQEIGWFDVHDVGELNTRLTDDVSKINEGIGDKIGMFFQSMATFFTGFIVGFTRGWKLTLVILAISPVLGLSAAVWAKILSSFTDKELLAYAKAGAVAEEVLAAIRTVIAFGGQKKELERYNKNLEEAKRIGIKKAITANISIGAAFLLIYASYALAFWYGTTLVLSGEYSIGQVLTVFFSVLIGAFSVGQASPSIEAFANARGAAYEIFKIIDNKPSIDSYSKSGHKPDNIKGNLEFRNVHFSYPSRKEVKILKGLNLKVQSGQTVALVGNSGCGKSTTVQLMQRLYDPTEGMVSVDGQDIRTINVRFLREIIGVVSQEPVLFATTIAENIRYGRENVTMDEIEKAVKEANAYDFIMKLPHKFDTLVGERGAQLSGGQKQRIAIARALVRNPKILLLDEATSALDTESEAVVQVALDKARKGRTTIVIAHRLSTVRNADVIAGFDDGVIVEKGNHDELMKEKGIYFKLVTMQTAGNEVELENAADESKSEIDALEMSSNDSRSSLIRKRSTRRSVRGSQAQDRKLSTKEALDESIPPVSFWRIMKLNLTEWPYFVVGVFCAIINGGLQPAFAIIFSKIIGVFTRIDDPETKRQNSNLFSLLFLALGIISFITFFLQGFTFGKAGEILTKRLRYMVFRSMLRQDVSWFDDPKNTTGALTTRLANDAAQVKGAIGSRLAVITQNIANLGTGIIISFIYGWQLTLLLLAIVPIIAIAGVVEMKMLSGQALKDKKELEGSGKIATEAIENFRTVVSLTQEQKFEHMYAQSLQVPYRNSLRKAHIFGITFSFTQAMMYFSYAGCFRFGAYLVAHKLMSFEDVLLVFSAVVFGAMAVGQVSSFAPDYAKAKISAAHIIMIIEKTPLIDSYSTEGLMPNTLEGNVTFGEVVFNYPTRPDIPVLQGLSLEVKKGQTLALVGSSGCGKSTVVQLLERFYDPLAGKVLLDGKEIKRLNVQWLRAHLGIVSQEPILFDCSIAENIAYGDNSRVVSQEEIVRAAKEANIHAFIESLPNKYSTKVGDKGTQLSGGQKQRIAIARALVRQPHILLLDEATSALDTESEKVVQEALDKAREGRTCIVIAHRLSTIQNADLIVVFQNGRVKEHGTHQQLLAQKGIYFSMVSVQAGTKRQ
Compound,fluorescence slope change [1],survival [2],parasite load remaining [3],viability [3] [%]
COc1ccc([C@@H]2CC(=O)c3c(O)cc(O[C@@H]4OC(CO[C@@H]5OC(C)[C@H](O)[C@H](O)C5O)[C@@H](O)[C@@H](O)C4O)cc3O2)cc1O (stereo partly specified),9.9% (inactive),9.92 (inactive),71.5% (inactive),80.9
COC(=O)C1[C@H]2C[C@H]3c4[nH]c5ccccc5c4CCN3C[C@H]2CC[C@@H]1O (stereo partly specified),78.8% (active),–,–,–
C[C@@H]1C(=O)O[C@H]2CC34[C@H]5C[C@@H](C(C)(C)C)C36[C@@H](OC(=O)[C@@H]6O)OC4(C(=O)O5)[C@]21O (stereo partly specified),57.6% (active),10.1 (inactive),79.2% (inactive),79.7
NCC1OC(OC2C(N)CC(N)C(OC3OC(CO)C(O)C(N)C3O)C2O)C(O)C(O)C1O (stereo unspecified),9.9% (inactive),5.58 (inactive),77.1% (inactive),78.9
C=C1CC23CC4C5[C@@]6(C)C[C@H](OC(=O)c7ccccc7)[C@@H](OC(C)=O)[C@@]57C2[C@H](OC(C)=O)[C@@H]1[C@H](O)[C@H]3[C@H]7N4C6,12.6% (inactive),4.92 (inactive),–,–
CC1O[C@H](O[C@]2(O[C@H]3CC[C@@]4(C)C(=CC[C@H]5[C@@H]6C[C@H]7[C@H]([C@H](C)[C@H]8CC[C@H](C)CN87)[C@@]6(C)CC[C@@H]54)C3)C[C@@H](O[C@@H]3OC(CO)[C@@H](O)[C@@H](O)C3O)[C@@H](O)C(CO)O2)C(O)[C@@H](O)[C@H]1O (stereo partly specified),75.1% (active),4.89 (inactive),74.2% (inactive),82
NCC1OC(OC2C(N)CC(N)C(OC3OC(CO)C(O)C(N)C3O)C2O)C(N)CC1O (stereo unspecified),-2% (inactive),1.08 (inactive),57.1% (inactive),77.2
CC(=O)Nc1c(I)c(C(=O)NC2[C@H](O)OC(CO)[C@@H](O)[C@H]2O)c(I)c(N(C)C(C)=O)c1I (stereo partly specified),95.2% (active),16.9 (inactive),81% (inactive),75.5
O=C(O)c1cc2ccccc2c(Cc2cc3ccccc3c(C(=O)O)c2O)c1O (tested in a mixture with another compound),14.8% (inactive),7.75 (inactive),58.5% (inactive),76.8
CC1Nc2ccccc2C1NC(=O)c1ccc(Cl)c(S(N)(=O)=O)c1 (stereo unspecified),26.2% (inactive),–,–,–
c1ccc2c(c1)CN1CCCCC1=N2,0.4% (inactive),–,–,–
CCC(=O)OC1C(C)OC(OC2C(C)OC(O[C@H]3[C@@H](CC=O)C[C@@H](C)[C@@H](O)/C=C/C=C/C[C@@H](C)OC(=O)C[C@@H](OC(=O)CC)[C@@H]3OC)C(O)C2N(C)C)CC1(C)O (stereo partly specified),72% (active),16.6 (inactive),77.4% (inactive),89
CC(C)N1CCN(c2ccc(OC[C@@H]3CO[C@@](Cn4cncn4)(c4ccc(Cl)cc4Cl)O3)cc2)CC1,82.8% (active),7.75 (inactive),57.7% (inactive),72.8
CC[C@H](C)[C@H]1O[C@]2(CC[C@@H]1C)C[C@@H]1C[C@@H](C/C=C(\C)C(O[C@H]3C[C@H](OC)[C@@H](O[C@H]4C[C@H](OC)[C@@H](O)[C@H](C)O4)[C@H](C)O3)[C@@H](C)/C=C/C=C3\CO[C@@H]4[C@H](O)C(C)=C[C@@H](C(=O)O1)[C@]34O)O2 (stereo partly specified),136% (active),17.6 (inactive),93.7% (inactive),89.6
On1ccccc1=S,9% (inactive),–,–,–
NCC1OC(OC2C(N)CC(N)C(O)C2O[C@@H]2O[C@H](CO)[C@H](OC3OC(CN)C(O)C(O)C3N)C2O)C(N)C(O)C1O (stereo partly specified),78.1% (active),–,–,–
c1ccc2c3c([nH]c2c1)C1C2CCC(C4CCCNC42)N1CC3 (stereo unspecified),15.6% (inactive),1.58 (inactive),–,–
COc1ccc(C(=O)O[C@H]2CC[C@@]3(C)C4CCC5[C@]6(O)[C@@H](O)[C@H](O)[C@H]7[C@@H](CN8C[C@@H](C)CC[C@H]8[C@@]7(C)O)[C@@H]6C[C@@]53O[C@]42O)cc1OC (stereo partly specified),2.5% (inactive),–,–,–
CO[C@@H]1[C@@H](OC2OC(C)C(OC3CC(C)(O)C(OC(=O)CC(C)C)C(C)O3)C(N(C)C)C2O)[C@@H](CC=O)C[C@@H](C)[C@@H](O)/C=C/C=C/C[C@@H](C)OC(=O)C[C@H]1OC(C)=O (stereo partly specified),127% (active),16.8 (inactive),90.7% (inactive),92.1
CC1OC(O[C@H]2/C=C/C=C/C=C/C=C/C=C/C=C/C=C/[C@H](C)[C@@H](O)[C@@H](C)[C@H](C)OC(=O)C[C@H](O)C[C@H](O)CC[C@@H](O)[C@H](O)C[C@H](O)C[C@]3(O)C[C@H](O)[C@@H](C(=O)O)[C@H](C2)O3)C(O)C(N)C1O (stereo partly specified),94.6% (active),10.9 (inactive),50.3% (inactive),92.5
CC[C@H]1OC(=O)[C@H](C)[C@@H](OC2CC(C)(OC)C(O)C(C)O2)[C@H](C)[C@@H](OC2OC(C)CC(N(C)C)C2O)[C@](C)(O)C[C@@H](C)/C(=N\OCOCCOC)[C@H](C)[C@@H](O)[C@]1(C)O (stereo partly specified),66.5% (active),6.25 (inactive),–,–
CCC(C(=O)C(C)C(O)C(C)CCc1ccc(C)c(O)c1C(=O)O)[C@H]1O[C@](CC)([C@H]2CCC(O)(CC)[C@H](C)O2)C[C@@H]1C (stereo partly specified),130% (active),–,–,–
CCCCC[C@H](O)/C=C/C=C/C/C=C\CCCC(=O)O,–,94.8 (inactive),–,–
CCCC(=O)Nc1ncnc2c1ncn2[C@@H]1O[C@@H]2COP(=O)(O)O[C@@H]2C1OC(=O)CCC (stereo partly specified),80% (active),3.33 (inactive),–,–
CC1CCC2(OC1)O[C@H]1C[C@H]3[C@@H]4CC[C@H]5C[C@@H](O)CC[C@]5(C)[C@H]4CC(=O)[C@]3(C)[C@H]1[C@@H]2C (stereo partly specified),74.2% (active),3.25 (inactive),–,–
